TGFb SMAD3 inh: qHTS for Inhibitors of TGF-b; HepG2 CAGA-GFP TGF-b/SMAD3 reporter, GFP fluorescence, 18 h; TGF-beta stimulated, 500 pg/mL final; 410,000 tested, 1.2% active; Potency, µM (highest dose often 46.1 µM), actives largely listed as inhibitors; AID 588855, 2011; note: nearly all actives have a fitted effect of over 65% in size
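First, reporter cells (HEPG2 CAGA-GFP) rested 2 h at 37 degrees C. Next, compounds were pinned in and TGF-beta added to 500 pg/mL final. After 18 h, GFP was imaged per cell and summed per well.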
HepG2 tox: qHTS for Inhibitors of TGF-b: Cytotox Counterscreen. HepG2 CAGA-GFP viability, ATP luminescence, 18 h. Potency, µM (series often up to 46.1 µM), actives largely listed as cytotoxic. 410,000 tested, 0.76% active. AID 588856, 2011
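CellTiter-Glo luminescence gave cytotoxicity after 18 hours at 37 degrees C. The cells were HepG2 CAGA-GFP in 1% FBS DMEM, stimulated with 500 pg/mL TGF-beta after compound addition. %Activity was normalised to no-cell wells (complete cell-killing) and DMSO (no toxicity), and curves were fitted and classified.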
ATXN2 expr inh: Primary qHTS for Inhibitors of ATXN expression. HEK-293 ATXN2-luciferase reporter, luminescence, 24 h. 360,000 tested, 0.72% active. Potency, µM (titrated, usually from 57 µM), most hits filed as inhibitors; note: nearly all actives have a fitted effect of over 55% in size
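qHTS (up to 57 uM final) was run with 24 h compound exposure of reporter cells at 37 °C. Each well was multiplexed: SteadyGlo luminescence measured ATXN2-luciferase expression after a fluorogenic Gly-Phe-AFC viability readout (25 uM final).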
GLP-1R inv ag: qHTS of GLP-1 Receptor Inverse Agonists (Inhibition Mode); AID 624417, 2012; Glucagon-like peptide 1 receptor (Homo sapiens), P43220; Potency, µM (series often up to 38.3 µM), most hits filed as inhibitors; HEK293 GLP-1R CRE-luciferase, luminescence, 24 h; GLP-1R form is constitutively active; 410,000 tested, 1.6% active; note: nearly all actives have a fitted effect of over 55% in size
Target sequence (P43220 whole entry, looked up): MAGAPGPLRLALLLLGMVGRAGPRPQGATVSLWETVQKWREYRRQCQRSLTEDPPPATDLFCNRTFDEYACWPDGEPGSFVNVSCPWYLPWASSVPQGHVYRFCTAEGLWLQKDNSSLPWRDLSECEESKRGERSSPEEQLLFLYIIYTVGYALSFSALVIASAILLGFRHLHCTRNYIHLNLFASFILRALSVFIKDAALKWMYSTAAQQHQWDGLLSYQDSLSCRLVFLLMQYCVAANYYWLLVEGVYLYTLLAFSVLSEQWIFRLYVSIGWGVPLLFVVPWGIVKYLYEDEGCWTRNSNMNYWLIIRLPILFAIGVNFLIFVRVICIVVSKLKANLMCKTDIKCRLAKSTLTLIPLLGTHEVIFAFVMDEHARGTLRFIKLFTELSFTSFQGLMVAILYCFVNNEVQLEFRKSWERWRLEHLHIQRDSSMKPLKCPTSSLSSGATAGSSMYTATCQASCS
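HEK293 cells stably co-expressing a cAMP-responsive luciferase reporter and constitutively active GLP-1R were seeded, incubated 12 h, then exposed to compounds for 24 h at 37 C. Luminescence was read 12 min after detection reagent; inverse agonists lower signal.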
ATXN viability: Viability Counterscreen for Primary qHTS for Inhibitors of ATXN expression. AID 651635, 2014. S2 cells (HEK-293 line with an ATXN2-luciferase reporter) viability, CellTiter-Fluor protease fluorescence, 24 h. Potency, µM (highest dose often 56.7 µM), actives largely listed as cytotoxic. 400,000 tested, 0.49% active; note: nearly all actives have a fitted effect of over 40% in size
GLP-1R agonist: qHTS of GLP-1 Receptor Agonists | Glucagon-like peptide 1 receptor (Homo sapiens), P43220 | HEK293 GLP-1R CRE-luciferase, luminescence, 4-6 h; cells express a hypersensitive GLP-1R form | Potency, µM (series often up to 45.6 µM), actives largely listed as activators | 380,000 tested, 0.007% active
A number is an active result; - = inactive; ? = inconclusive; . = no result given; [ ] = another dose, or the depositor's remark. Most compounds without a hit are left out; they make up all but 3.7% or so of the library. Calls come from the whole dose curve; as a rule, active = well fitted curve in the direction sought with a large enough effect; inconclusive = small, poorly fitted or top-dose-only effect, or another doubt; inactive = no such curve, though single readings can be large; an effect the other way counts as inactive or inconclusive.

SMILES	TGFb SMAD3 inh	HepG2 tox	ATXN2 expr inh	GLP-1R inv ag	ATXN viability	GLP-1R agonist
COc1ccccc1N1C(=O)C=C(Sc2nc(C)cc(C)n2)C1=O	11.2µM	11.2µM	-	-	-	-
CCOC(=O)c1ccc(S(=O)(=O)N2CCN(c3nc(-c4ccccc4)nc4ccccc34)CC2)cc1	-	-	.	.	.	.
CC(C)c1ccc(S(=O)(=O)N2CCN(Cc3cccc(F)c3)CC2)cc1	-	-	-	?	-	.
CCOc1ccc(-n2ccnc2SCC(=O)Nc2cccc3ccccc23)cc1	-	-	.	-	.	.
CC(C)(C)c1ccc(-n2ncc3c2CCCC3NC(=O)c2ccco2)cc1 (stereo not drawn)	-	-	.	10µM	-	-
COc1cccc(Nc2nc(C(N)CO)cs2)n1 (stereo not drawn)	-	-	-	?	-	-
CC(C(=O)Nc1cccc([N+](=O)[O-])c1)N1CCN(C/C=C/c2ccccc2)CC1 (stereo not drawn)	-	-	-	10µM	-	-
CCC(C(=O)NC1CCCCC1)n1nc(C)c2sc3ccccc3c2c1=O (stereo not drawn)	?	-	.	-	.	.
O=C(c1nc(-c2ccc(Cl)cc2)n2c1CCCCC2)N1CCN(c2ccc(F)cc2)CC1	?	-	?	10µM	.	.
Cc1cccc(Cn2c(SCc3ccc(C(=O)NCCc4ccccc4)cc3)nc3ccncc32)c1	7.94µM	-	-	?	?	.
CCOC(=O)Cc1csc(SCC(=O)Nc2cc(Cl)ccc2Oc2ccccc2)n1	-	-	-	10µM	-	-
COc1ccc(C)cc1NC(=O)COC(=O)c1c(C)nn(-c2ccccc2)c1C	-	-	22µM	?	?	-
CCOc1ccc(NC(=O)N(Cc2ccc(CC)cc2)Cc2cn[nH]c2-c2ccc(OC)cc2)cc1	8.91µM	-	.	?	.	.
Cc1ccc2c(c1)cc(CN(C)Cc1nc(C)cs1)c(=O)n2C	.	.	.	.	-	.
Nc1c(C(=O)N2CCOCC2)sc2nc3c(cc12)CCCC3	-	-	3.2µM	?	-	-
CC1CCCN(S(=O)(=O)c2ccc(NC(=O)CNC3CCCC3)cc2)C1 (stereo not drawn)	-	-	?	?	-	-
COc1cc(NC(=O)CN2C(=O)C(c3ccc(C)cc3)=NC23CCCCC3)cc(OC)c1	.	-	.	10µM	.	.
COc1cccc(NC(=O)CC(=O)c2ccc([N+](=O)[O-])cc2)c1	?	-	.	-	-	-
O=C(CC1(c2cccc(F)c2)CC(=O)N(Cc2cccnc2)C1=O)N1CCCCCCC1 (stereo not drawn)	.	.	.	.	-	.
CCCCc1ccc(C2C3=C(CC(C)(C)CC3=O)NC3=C2C(=O)c2ccccc23)cc1 (stereo not drawn)	?	-	-	3.55µM	?	-
CCN(CC(=O)Nc1ccc(OC)cc1)C(=O)Cc1coc2cc(C)c(C)cc12	-	11µM	-	?	-	?
CCCCN(CCCC)c1ccc(Cn2ccc3ccccc32)cc1	18µM	-	.	.	.	.
CN(C)CCN1CCN(c2cccc(Cl)c2)C1=O	.	.	-	.	-	.
O=C(NC(c1ccc(Cl)cc1)c1c(O)ccc2ccccc12)c1ccccc1 (stereo not drawn)	11µM	18µM	-	-	-	-

Source: PubChem BioAssay
